Among all 5,500 compounds or so, about 2,000 (36%) were called active. Roughly 18% stayed inconclusive and do not appear here. No stated cut-off is given here; in the data, active means normalized growth mostly below about 0.91 (no sharp cut-off); inconclusive means no clear call, values can overlap the other calls; inactive means mostly above about 0.92. The list shows a part of the results.
Assay: chemical genetic growth profiling, strain panel (AID 1159580);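 further: tested at 20 µM; growth read once vehicle control cultures reached saturation at 30 °C; 1 = growth at the plate median or of vehicle wells; lower values mean less growth of the strain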
Settings: growth OD

Measured: normalized growth

Cc1c(Cl)cccc1Nc1ccccc1C(=O)O
inactive: S. cerevisiae deletion strains, locus YKL068W, active compounds read low 0.954 | S. cerevisiae deletion strains, locus YLR357W, strain rsc2, active compounds read low 0.93 | S. cerevisiae deletion strains, locus YNL250W, strain rad50, active compounds read low 0.941 | S. cerevisiae deletion strains, locus YOL006C, strain TOP1, active compounds read low 0.656 | S. cerevisiae deletion strains, locus YOL012C, strain htz1 0.632 | S. cerevisiae deletion strains, locus YPL055C, strain LGE1, active compounds read low 0.794 | S. cerevisiae deletion strains, locus YPL106C, strain sse1, active compounds read low 0.985 | S. cerevisiae deletion strains, locus YPR141C, strain kar3, active compounds read low 0.95
active: S. cerevisiae deletion strains, locus YJR075W, strain HOC1, active compounds read low 0.852 | S. cerevisiae deletion strains, locus YKL009W, strain mrt4, active compounds read low 0.788 | S. cerevisiae deletion strains, locus YKL085W, strain MDH1 (second series), active compounds read low 0.922 | S. cerevisiae deletion strains, locus YKL085W, strain MDH1, active compounds read low 0.922 | S. cerevisiae deletion strains, locus YKL160W, strain elf1, active compounds read low 0.764 | S. cerevisiae deletion strains, locus YKL190W, strain CNB1, active compounds read low 0.863 | S. cerevisiae deletion strains, locus YKR001C, strain vps1, active compounds read low 0.52 | S. cerevisiae deletion strains, locus YKR026C, strain gcn3, active compounds read low 0.79 | S. cerevisiae deletion strains, locus YKR091W, strain srl3, active compounds read low 0.829 | S. cerevisiae deletion strains, locus YLL001W, strain dnm1, active compounds read low 0.814 | S. cerevisiae deletion strains, locus YLL026W, active compounds read low 0.831 | S. cerevisiae deletion strains, locus YLL041C, strain sdh2, active compounds read low 0.818 | S. cerevisiae deletion strains, locus YLR027C, strain aat2, active compounds read low 0.819 | S. cerevisiae deletion strains, locus YLR039C, strain RIC1, active compounds read low 0.537 | S. cerevisiae deletion strains, locus YLR058C, strain SHM2, active compounds read low 0.849 | S. cerevisiae deletion strains, locus YLR102C, strain apc9, active compounds read low 0.788 | S. cerevisiae deletion strains, locus YLR113W, strain HOG1, active compounds read low 0.566 | S. cerevisiae deletion strains, locus YLR221C, strain rsa3, active compounds read low 0.777 | S. cerevisiae deletion strains, locus YLR258W, strain gsy2, active compounds read low 0.831 | S. cerevisiae deletion strains, locus YLR262C, strain YPT6 (second series), active compounds read low 0.48 | S. cerevisiae deletion strains, locus YLR262C, strain YPT6, active compounds read low 0.491 | S. cerevisiae deletion strains, locus YLR268W, strain sec22, active compounds read low 0.724 | S. cerevisiae deletion strains, locus YLR320W, strain mms22, active compounds read low 0.59 | S. cerevisiae deletion strains, locus YLR330W, strain CHS5, active compounds read low 0.82 | S. cerevisiae deletion strains, locus YLR342W, strain FKS1 (second series), active compounds read low 0.671 | S. cerevisiae deletion strains, locus YLR342W, strain FKS1, active compounds read low 0.795 | S. cerevisiae deletion strains, locus YLR370C, strain arc18, active compounds read low 0.808 | S. cerevisiae deletion strains, locus YLR371W, strain rom2, active compounds read low 0.838 | S. cerevisiae deletion strains, locus YLR384C, strain iki3, active compounds read low 0.832 | S. cerevisiae deletion strains, locus YLR418C, strain cdc73, active compounds read low 0.591 | S. cerevisiae deletion strains, locus YML016C, strain PPZ1, active compounds read low 0.857 | S. cerevisiae deletion strains, locus YML032C, strain rad52, active compounds read low 0.792 | S. cerevisiae deletion strains, locus YML120C, strain ndi1, active compounds read low 0.723 | S. cerevisiae deletion strains, locus YML124C, strain tub3, active compounds read low 0.787 | S. cerevisiae deletion strains, locus YMR058W, strain fet3, active compounds read low 0.79 | S. cerevisiae deletion strains, locus YMR078C, strain ctf18, active compounds read low 0.761 | S. cerevisiae deletion strains, locus YMR125W, strain sto1, active compounds read low 0.781 | S. cerevisiae deletion strains, locus YMR129W, active compounds read low 0.823 | S. cerevisiae deletion strains, locus YMR205C, strain PFK2, active compounds read low 0.673 | S. cerevisiae deletion strains, locus YMR223W, strain ubp8, active compounds read low 0.795 | S. cerevisiae deletion strains, locus YMR231W, strain pep5, active compounds read low 0.813 | S. cerevisiae deletion strains, locus YMR263W, strain SAP30, active compounds read low 0.824 | S. cerevisiae deletion strains, locus YMR307W, strain GAS1, active compounds read low 0.557 | S. cerevisiae deletion strains, locus YNL067W, strain RPL9B, active compounds read low 0.846 | S. cerevisiae deletion strains, locus YNL071W, strain lat1, active compounds read low 0.569 | S. cerevisiae deletion strains, locus YNL153C, strain GIM3, active compounds read low 0.849 | S. cerevisiae deletion strains, locus YNL183C, strain NPR1, active compounds read low 0.641 | S. cerevisiae deletion strains, locus YNL209W, strain ssb2, active compounds read low 0.869 | S. cerevisiae deletion strains, locus YNL233W, strain BNI4, active compounds read low 0.797 | S. cerevisiae deletion strains, locus YNL248C, strain rpa49, active compounds read low 0.886 | S. cerevisiae deletion strains, locus YNL271C, strain bni1, active compounds read low 0.919 | S. cerevisiae deletion strains, locus YNL298W, strain CLA4, active compounds read low 0.842 | S. cerevisiae deletion strains, locus YNL307C, strain MCK1, active compounds read low 0.437 | S. cerevisiae deletion strains, locus YNL322C, strain KRE1 (second series), active compounds read low 0.856 | S. cerevisiae deletion strains, locus YNL322C, strain KRE1, active compounds read low 0.876 | S. cerevisiae deletion strains, locus YNR049C, strain mso1, active compounds read low 0.822 | S. cerevisiae deletion strains, locus YNR052C, strain pop2, active compounds read low 0.821 | S. cerevisiae deletion strains, locus YOL147C, strain pex11, active compounds read low 0.765 | S. cerevisiae deletion strains, locus YOR001W, strain rrp6, active compounds read low 0.8 | S. cerevisiae deletion strains, locus YOR061W, strain CKA2, active compounds read low 0.852 | S. cerevisiae deletion strains, locus YOR069W, strain VPS5, active compounds read low 0.864 | S. cerevisiae deletion strains, locus YOR070C, strain gyp1, active compounds read low 0.802 | S. cerevisiae deletion strains, locus YOR080W, strain dia2, active compounds read low 0.855 | S. cerevisiae deletion strains, locus YOR083W, strain WHI5, active compounds read low 0.767 | S. cerevisiae deletion strains, locus YOR106W, strain vam3, active compounds read low 0.745 | S. cerevisiae deletion strains, locus YOR136W, strain idh2, active compounds read low 0.893 | S. cerevisiae deletion strains, locus YOR144C, strain elg1, active compounds read low 0.812 | S. cerevisiae deletion strains, locus YOR184W, strain ser1, active compounds read low 0.578 | S. cerevisiae deletion strains, locus YOR231W, strain MKK1, active compounds read low 0.644 | S. cerevisiae deletion strains, locus YOR265W, strain rbl2, active compounds read low 0.828 | S. cerevisiae deletion strains, locus YOR270C, strain vph1, active compounds read low 0.565 | S. cerevisiae deletion strains, locus YOR290C, strain snf2, active compounds read low 0.716 | S. cerevisiae deletion strains, locus YOR316C, strain cot1, active compounds read low 0.79 | S. cerevisiae deletion strains, locus YPL051W, strain arl3, active compounds read low 0.656 | S. cerevisiae deletion strains, locus YPL078C, strain atp4, active compounds read low 0.646 | S. cerevisiae deletion strains, locus YPL240C, strain hsp82, active compounds read low 0.831 | S. cerevisiae deletion strains, locus YPL241C, strain CIN2, active compounds read low 0.852 | S. cerevisiae deletion strains, locus YPL256C, strain CLN2, active compounds read low 0.643 | S. cerevisiae deletion strains, locus YPR119W, strain clb2, active compounds read low 0.779 | S. cerevisiae deletion strains, locus YPR163C, strain tif3, active compounds read low 0.784 | S. cerevisiae deletion strains, locus YPR167C, strain met16, active compounds read low 0.805 | S. cerevisiae deletion strains, strain wtn01, active compounds read low 0.8 | S. cerevisiae strains, strain wild type, active compounds read low 0.857

From PubChem BioAssay AID1159580 (chemical genetic matrix, 2015)
